Experimental data as given in PubChem BioAssay (NCI).
Compounds without any hit were thinned out: in the full panel of roughly 83,000, 20% have a hit.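 Testing used 96-well plates and a 48-hour single-concentration exposure. Example: -40 means 40% of the starting cells died.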 Active and inactive are the calls of the source.

What follows are molecules tested on OVCAR-4 ovarian (assay: NCI-60 one-dose screen, 48 h (100 = growth as untreated, 0 = no growth, -100 = all killed)). Details: 10 µM unless noted.
Experimental: Growth inhibition of the OVCAR-4 human tumor cell line is measured as a screen for anti-cancer activity. Cells are grown in 96 well plates and exposed to the test compound for 48 hours. Compounds are tested at a single concentration, which is 10^-5 M for most compounds. The reported endpoint is percent growth (GI% or GIPRCNT), where numbers from 0 - 100% represent growth inhibition, and numbers from -100% - 0 represent cell death. For example, a value of 40 represents 60% growth inhibition. A value of 0 means no net growth occurred over the course of the experiment. A value of -40 indicates 40% of cells at the beginning of the experiment died by the end of the experiment. A value of -100 means all cells are dead at the end of the experiment.
NCI-60 Human Tumor Cell Lines Screen was performed using the standard one-dose NCI protocol, which is described in more detail at https://dtp.cancer.gov/discovery_development/nci-60/default.htm.
Compounds with GIPRCNT values below 10 were considered active. Activity score was based on GIPRCNT using the following formula: […]
Score is 0 for GIPRCNT values of 100 or above, 50 for GIPRCNT values of 0, and 100 for GIPRCNT values of -100.
In the case of `CC1=N/C(=C\c2cccc(Br)c2)C(=O)O1`, the growth is reported as 110% (inactive). `COC1/C=C\OC2(C)Oc3c(C)c(O)c4c(O)c(c(CN(C)CCO)c(O)c4c3C2=O)NC(=O)/C(C)=C\C=C/C(C)C(O)C(C)C(O)C(C)C(OC(C)=O)C1C` (stereo not given) was tested, and the growth was 84.5% (inactive). For `CCCCCCCCCCNC(=O)CCl`, the growth was 80.3% (inactive). With `Cc1ccc(S(=O)(=O)N(CCc2ccc(Cl)cc2)S(=O)(=O)c2ccc(C)cc2)cc1` the growth was 86.5% (inactive). For `CN(C)C(=O)c1cc2cnc(Nc3ccc(-c4csc5c(=O)cc(N6CCNCC6)oc45)cc3)nc2n1C1CCCC1`, the growth was 29.7% (inactive). For `Cc1ccc2c(c1)C(=O)/C(=C/c1ccc(OCC(=O)c3ccccc3)cc1)O2`, the growth was 83.9% (inactive). For `C=C1C(=O)O[C@H]2[C@H]1CC/C(Cn1cc(Cn3ccc4ccccc43)nn1)=C\CC[C@@]1(C)O[C@@H]21`, the growth was 45.4% (inactive). `O=C(/C=C/c1cc2ccccc2[nH]c1=O)/C=C/c1cc2ccccc2[nH]c1=O` was tested, and the growth was 38.3% (inactive). In the case of `CC(C)C1=C[C@@]23CC[C@@H]4[C@](C)(CCC[C@@]4(C)C(=O)OCC#CCN4CCCC4)[C@H]2C[C@@H]1[C@H]1C(=O)OC(=O)[C@H]13`, the growth is reported as 92% (inactive). For `COc1nc2c(cc1S(=O)(=O)c1ccccc1)CCc1c-2cnn1-c1ccc(Cl)cc1`, the growth was 90.4% (inactive). For `Cc1csc2ccc(Cl)cc12`, the growth was 98.1% (inactive). `OCC1C2C=CC(C2)C1CO` (stereo not given) was tested, and the growth was 94% (inactive). `C=C1CCC2C3(C)COC(C)(C)OC3CCC2(C)C1C/C=C1/C(=O)OCC1OC(C)=O` (stereo not given) was tested, and the growth was 32.3% (inactive). `CN1CCOCCOCCOc2ccccc2NC(=O)c2nc(cnc2N)-c2ccc(cc2)S1(=O)=O` was tested, and the growth was 46.1% (inactive). `CCOC(=O)/C=C/C(=O)[C@H](CC(C)C)NC(=O)[C@H](Cc1ccccc1)NC(=O)OCc1ccccc1` was tested, and the growth was 91.9% (inactive). For `CN1CCN(Cc2ccc(NC(=O)c3cncc(C#Cc4c(N)ncc5ccc(C#N)cc45)c3)cc2C(F)(F)F)CC1`, the growth was -73.9% (active). In the case of `CC(=O)C1=C(O)C=C2Oc3c(C(=O)/C=C/c4cc(C(F)(F)F)cc(C(F)(F)F)c4)c(O)c(C)c(O)c3[C@]2(C)C1=O`, the growth is reported as 12.5% (inactive). In the case of `Oc1cc(O)c2c(=S)cc(-c3ccc(Cl)cc3)oc2c1`, the growth is reported as 6.46% (active). With `COc1ccc(C2Nc3ccccc3-n3cccc32)cc1` (stereo not given) the growth was 93.6% (inactive). For `O=C1CC(c2nc3ccccc3[nH]2)CN1C1CCCCC1` (stereo not given), the growth was 102% (inactive). In the case of `CCN(CC)CCCNc1cc(OC)cc2nc3cc(Cl)ccc3nc12`, the growth is reported as -11% (active). For `CCCCN(CC)CCCCCCCCCCN1CCCc2cc(OC)ccc21`, the growth was 101% (inactive). For `C/C(=C(/c1ccc(O)cc1)c1ccc(OCCN2CCCC2)cc1)c1ccccc1`, the growth was 54.5% (inactive). `CCCCCN(CCCCC)CCC[C@@H](C)[C@H]1CC[C@H]2[C@@H]3[C@H](OCCCN)C[C@@H]4C[C@H](OCCCN)CC[C@]4(C)[C@H]3C[C@H](OCCCN)[C@]12C` was tested, and the growth was 85.2% (inactive). For `COc1cc(OC)c(/C=C/C(=O)c2c(OC)cc(OC)cc2OC)c(OC)c1`, the growth was 47.6% (inactive). For `CC(=O)C1=C(O)C=C2Oc3c(C(=O)/C=C/c4ccccc4)c(O)c(C)c(O)c3[C@]2(C)C1=O`, the growth was 55.4% (inactive). `C=C1CCC2C3(C)COC(c4ccc(OC)cc4Br)OC3CCC2(C)C1/C=C/C1=CCOC1=O` (stereo not given) was tested, and the growth was 67.9% (inactive). For `O=C(CN1CCN(c2cc3c(cc2F)c(=O)c(C(=O)O)cn3C2CC2)CC1)Nc1nc(-c2ccc(Cl)cc2)cs1`, the growth was 67.7% (inactive). `CC/C=C\C[C@H](O)C/C=C1/C(=O)C=C[C@@H]1C/C=C\CCCC(=O)NC` was tested, and the growth was 44.4% (inactive). For `COc1cc(-c2c3c(nc4c2c(C)nn4-c2ccccc2)-c2ccccc2C(=O)C3=O)cc(OC)c1OC`, the growth was 78.5% (inactive). `COc1cc(OC)c(/C=C/S(=O)(=O)Cc2ccc(OC)c(N)n2)c(OC)c1` was tested, and the growth was 42.1% (inactive). For `COc1ccc(/C=C2\N=C3Sc4cc(Cl)ccc4C(=O)N3C2=O)cc1`, the growth was 103% (inactive). In the case of `COc1cc(OC)c(/C=C/c2cc[n+](C)c3ccccc23)c(OC)c1`, the growth is reported as 13.6% (inactive). In the case of `Cc1cc(Nc2nc(N3CCOCC3)nc3ccccc23)n[nH]1`, the growth is reported as 52.5% (inactive). In the case of `N#CC1=C(N)Oc2c(ccc3ccccc23)C1c1cccs1` (stereo not given), the growth is reported as 12.6% (inactive). In the case of `CCN(CC)CCC(=O)c1ccc(OC)c2ccccc12`, the growth is reported as 98.4% (inactive). With `COc1ccc(-c2cc(-c3cccnc3)nc3sc4c(=O)n(-c5ccc(C)cc5)nnc4c23)cc1OC` the growth was 109% (inactive). For `COc1ccc(C2CC(=O)Nc3c2c(C)nn3-c2nc3ccccc3[nH]2)cc1` (stereo not given), the growth was 121% (inactive). With `COc1cc(NC(N)=NCC(C)(C)COc2ccc(C(F)(F)F)cc2)cnc1C#N` the growth was 65.8% (inactive). In the case of `COc1cnc2c(c1)C(=O)c1c-2n(CCCBr)c(=O)c2cc([N+](=O)[O-])ccc12`, the growth is reported as 5.15% (active).
